Compound activity: PubChem, Broad Institute
Hits are enriched below; roughly 2.3% of the tested compounds scored in any of these assays.
Rtt109 HAT inh – inhibitors of C. albicans Rtt109/Vps75 HAT, primary screen, biochemical, ThioGlo CoA-SH fluorescence, plate reader. purified Rtt109/Vps75, 4 h. AID 540336, 2011. Histone acetyltransferase RTT109 (Candida albicans (strain SC5314 / ATCC MYA-2876)), …. hit rate 0.16% among 330,000. inhibition, % at 34.9 µM;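 active = inhibition of at least 50% in every replicate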
Target sequence (Q5AAJ8 whole entry, looked up): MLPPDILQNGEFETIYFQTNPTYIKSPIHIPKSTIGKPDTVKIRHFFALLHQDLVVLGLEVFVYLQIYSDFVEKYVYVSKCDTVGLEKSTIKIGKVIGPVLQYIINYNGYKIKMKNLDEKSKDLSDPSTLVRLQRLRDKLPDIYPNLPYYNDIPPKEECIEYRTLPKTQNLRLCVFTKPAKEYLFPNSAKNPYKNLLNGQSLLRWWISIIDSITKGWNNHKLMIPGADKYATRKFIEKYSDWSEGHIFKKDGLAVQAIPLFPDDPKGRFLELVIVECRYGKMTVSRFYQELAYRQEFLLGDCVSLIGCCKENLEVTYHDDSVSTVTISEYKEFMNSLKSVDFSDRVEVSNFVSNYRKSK
PDI inh – inhibitors of human PDI, primary screen, biochemical, turbidity, single point, plate reader; PDI insulin aggregation turbidity, A650, 90 min; hit rate 0.052% among 350,000; inhibition, % at 10 µM; Protein disulfide-isomerase (Homo sapiens), P07237;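 active = mean inhibition across replicates of 30% or more, whatever share of single replicates reach that level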
SIRT5 inh – SIRT5 desuccinylase inhibitors, primary screen, biochemical, fluorescence imaging, single point, set 5; NAD-dependent protein deacylase sirtuin-5, mitochondrial (Homo sapiens), Q9NXA8; inhibition, % at 15 µM; hit rate 1.1% among 330,000; Purified SirT5, succinyl-peptide AMC, trypsin-coupled fluorescence; in the data active = inhibition above about 15%
DENV2 CPE rescue – inhibitors of DENV2 cytopathic effect, primary screen, cell-based, plate reader, single concentration; DENV2-infected cells, cytopathic effect rescue; CPE inhibition, % at 9.99 µM; hit rate 1.7% among 350,000; AID 651640, 2012; in the data active = CPE inhibition above about 20%, passing the limit was not always enough; tested in BHK-21 cells;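 note: 0% = median of neutral control wells and 100% = median of positive control wells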
ERp5 block – inhibitors of ERp5-driven insulin aggregation, primary screen, biochemical, turbidity, absorbance 650 nm, single point. Protein disulfide-isomerase A6 (Homo sapiens), Q15084. AID 651711, 2012. 90 min. inhibition, % at 9.99 µM. hit rate 0.05% among 350,000;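 active = mean replicate inhibition above about 25%, with every replicate also reaching it, limit read from the data, passing the limit was not always enough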
Numbers without * were called inactive; u = inconclusive; x = no result shown; ! = not active in a repeat.

SMILES	Rtt109 HAT inh	PDI inh	SIRT5 inh	DENV2 CPE rescue	ERp5 block
COc1ccc(C=NNc2ccc(S(=O)(=O)Nc3ccccc3C(=O)O)cc2[N+](=O)[O-])c(OC)c1	u	-1	44*	x	-1
O=C(Cc1ccccc1)N1C[C@@H]2[C@H](c3ccccc31)[C@H](CO)N2C(=O)c1cccc(F)c1	x	x	-1	-10	2
Cn1c(SCC(=O)NC2CCCCC2)nnc1-c1ccncc1	3	-9	1	3	0
C[C@H](CO)N1C[C@H](C)[C@@H](CN(C)C(=O)Cc2ccccc2)OCc2cnnn2CCCC1=O	x	0	-1	12	-2
C[C@@H]1CN([C@H](C)CO)C(=O)Cc2cc(NC(=O)Cc3cn(C)c4ccccc34)ccc2O[C@H]1CN(C)Cc1ccc(C(F)(F)F)cc1	x	x	0	33*	-2
O=C(NCCS(=O)(=O)N1CCN(c2ccccc2)CC1)C1CCCC1	3	-12	-1	u	-2
CN(C)C(=O)CSc1nnc([C@H](Cc2c[nH]c3ccccc23)NC(=O)OC(C)(C)C)o1	-1	45*	x	x	x
C[C@H]1CN([C@@H](C)CO)C(=O)CCCn2nncc2CO[C@@H]1CN(C)C(=O)CCCN(C)C	x	x	22*	-9	-1
CCC(=O)Nc1ccc2c(c1)OC[C@H](C)N(Cc1ccccc1OC)C[C@H](C)[C@@H](OC)CN(C)C2=O	x	x	3	9	x
CC(C)C#Cc1cnc2c(c1)C(=O)N([C@@H](C)CO)C[C@H](C)[C@H](CN(C)Cc1cncnc1)O2	x	x	-9	-5	1
C[C@H]1CN([C@@H](C)CO)C(=O)Cc2cc(NC(=O)Cc3cn(C)c4ccccc34)ccc2O[C@@H]1CN(C)C(=O)Nc1cccc2ccccc12	x	x	2	21*	-3
COc1cc2c(cc1OC)C(C)N(C(=O)c1ccc(C)o1)CC2 (stereo not given)	-11	0	22*	13	-1
c1ccc(C[C@H]2CN=C(Nc3ccccc3)N2CC2CCCC2)cc1	x	x	21*	-6	2
C[C@H](CO)N1C[C@H](C)[C@@H](CN(C)Cc2ccccn2)Oc2cc(-c3cncnc3)ccc2S1(=O)=O	x	x	0	14	3
OC[C@H]1[C@@H](c2ccccc2)C2(CN(Cc3nccs3)C2)N1CC1CCOCC1	x	x	-5	-5	5
O=C(NCC(=O)N1CCCCC1)c1ccc2ccccc2c1	52*	-8	-2	14	1
COc1ccc(C(=O)Nc2cc(=O)[nH]c3ncnn23)cc1	-2	5	31*	u	13
C[C@H](CO)N1C[C@H](C)[C@H](CN(C)C(=O)c2ccccn2)Oc2ncc(Br)cc2C1=O	x	-13	-5	73*!	u
Cc1ccc(NC(=O)Nc2ccc3c(c2)nc(C)n3C)cc1	x	0	1	x	9
O=C(NCC(c1ccco1)N1CCN(c2ccccc2)CC1)C1CCCCC1 (stereo not given)	x	6	-2	72*	6
CC(=O)C[C@@H](O)CC(=O)[C@@H]1OC(=O)CCCCC/C=C/Cc2ccccc21	11	8	24*	-11	0
COc1ccc(C(C)(O)c2nc(-c3ccccc3C)cs2)cc1 (stereo not given)	x	6	-2	8	0
CN1C(=O)c2cc(NC(=O)c3ccno3)ccc2OC[C@H]2O[C@@H](CC(=O)NC3Cc4ccccc4C3)CC[C@@H]21	x	x	9	53*	2
O=C1OC(N2CCN(C(=O)c3ccco3)CC2)c2ccccc21 (stereo not given)	12	-7	x	x	x
CCOC(=O)C1(Cc2ccccc2C)CCCN(C(=O)c2cc(C3CC3)[nH]n2)C1 (stereo not given)	11	0	-5	26*	3
SMILES	Rtt109 HAT inh	PDI inh	SIRT5 inh	DENV2 CPE rescue	ERp5 block
O=C(NCC[C@@H]1CC[C@@H](NC(=O)c2ccccc2F)[C@@H](CO)O1)c1ccc2c(c1)OCO2	x	x	2	-2	-1
Cn1c(=O)c2cc(S(=O)(=O)NC(C(=O)Nc3cccc(F)c3)c3ccccc3)ccc2n(C)c1=O (stereo not given)	-11	-3	x	78*	-7
CN1C(=O)c2cc(NC(=O)Nc3ccccc3F)ccc2OC[C@H]2O[C@@H](CC(=O)NCc3ccc(-c4ccccc4)cc3)CC[C@H]21	x	x	1	48*	12
C[C@@H]1CCCCO[C@H](CN(C)C(=O)Nc2ccc(F)cc2)[C@@H](C)CN([C@H](C)CO)C(=O)c2cc(NS(=O)(=O)c3cccs3)ccc2O1	x	x	2	22*	11
CC(C)NC(=O)N1[C@H](CO)[C@H]2c3ccccc3N(C(=O)Nc3ccccc3)C[C@H]21	x	x	-1	21*	1
C[C@H]1CCCCO[C@@H](CN(C)Cc2ccc(C(F)(F)F)cc2)[C@@H](C)CN([C@@H](C)CO)C(=O)c2cc(NC(=O)CCC(F)(F)F)ccc2O1	x	x	16*	-6	6
Cc1ccc(S(=O)(=O)Nc2ccc3c(c2)C(=O)N([C@@H](C)CO)C[C@H](C)[C@@H](CN(C)C(=O)Nc2cccc4ccccc24)OCCCC[C@@H](C)O3)cc1	x	x	16*	1	-1
C[C@@H]1CN([C@H](C)CO)C(=O)c2c(c3ccccc3n2C)-c2ccccc2CO[C@H]1CN(C)S(=O)(=O)c1ccc([N+](=O)[O-])cc1	x	x	32*	-2	-3
CC(C)CC1C(=O)N(Cc2cn(Cc3ccco3)nn2)CCS(=O)(=O)N1Cc1ccc(-c2ccc(F)cc2)cc1 (stereo not given)	x	-2	18*	-1	7
C[C@@H]1CN([C@@H](C)CO)C(=O)Cc2cc(NS(=O)(=O)c3ccc(Cl)cc3)ccc2O[C@@H]1CN(C)Cc1ccc2c(c1)OCO2	x	x	11	-9	7
COCC(=O)N1CCCCN2[C@H](C1)[C@@H](c1ccc(C#Cc3cccnc3)cc1)[C@@H]2CO	x	x	-13	23*	2
CCN1[C@H](C(=O)NC2CCCC2)[C@@H](CO)[C@@H]2Cn3c(ccc(-c4ccccc4F)c3=O)[C@@H]21	x	x	1	-9	8
COc1ccccc1NC(=O)N1CC[C@H]2[C@@H]1c1cc(C#Cc3ccc(F)cc3)ccc1N(C)[C@H]2CO	x	x	11	34*	-2
CN1c2ccc(Br)cc2[C@H]2[C@H](CCN2S(=O)(=O)c2ccccc2F)[C@H]1CO	x	x	x	-14	-2
COc1ccccc1NC(=O)Nc1ccc2c(c1)C(=O)N(C)C[C@@H](OC)[C@H](C)CN(C)[C@H](C)CO2	x	x	2	-2	13
O=C1CCN(Cc2ccc(Br)cc2)CCN1[C@H](CO)c1ccccc1	12	0	x	-3	3
COc1ccc2c3c([nH]c2c1)[C@H](CO)N(Cc1ccccc1Cl)CC31CN(C(C)=O)C1	x	x	x	0	0
C[C@H](CO)N1C[C@H](C)[C@H](CN(C)S(=O)(=O)c2ccc(F)cc2)OCCCC[C@H](C)Oc2ccc(NC(=O)c3ccccc3)cc2C1=O	x	x	8	28*	2
